{"source": "PubChem BioAssay (EPA / NIEHS)", "note": "More than one record can exist for a structure, and the calls need not agree. Calls of active or inactive are those of the source. The calls were made as follows: active = hit-call score of the fitted dose curve at least 0.9, where 1 is the maximum; inactive = score below 0.9.", "data": [{"read-out": "E-selectin (Homo sapiens) (UniProt P16581)", "assay": "BSK_SAg_Eselectin: BioMAP Diversity Plus: SAg Assay for Eselectin Biomarker Activity (AID 2283091)", "details": "primary human HUVEC with PBMC; actives raise or lower the signal", "experimental": "BSK_SAg is a cell-based, multiplexed-readout assay that uses umbilical vein endothelium and peripheral blood mononuclear cells, a human vascular primary cell co-culture, with measurements taken at 24 hours after chemical dosing in a 96-well plate.BSK_SAg_Eselectin is an assay component measured in the BSK_SAg assay. It measures E-selectin antibody related to regulation of gene expression using ELISA technology.Data from the assay component BSK_SAg_Eselectin was analyzed into 1 assay endpoint. This assay endpoint, BSK_SAg_Eselectin, was analyzed with bidirectional fitting relative to DMSO as the negative control and baseline of activity. Using a type of binding reporter, gain or loss-of-signal activity can be used to understand changes in the signaling as they relate to the gene SELE. Furthermore, this assay endpoint can be referred to as a primary readout, because this assay has produced multiple assay endpoints where this one serves a signaling function. To generalize the intended target to other relatable targets, this assay endpoint is annotated to the cell adhesion molecules intended target family, where the subfamily is selectins.\nThe levels of cell surface (or secreted, indicated by the prefix \"s\") biomarker endpoints were measured by ELISA. Overt cytotoxicity to cells in confluent adherent cultures (all systems other than the BT system) was assessed by measuring total protein levels using sulforhodamine B (SRB) staining in parallel cultures at the time of biomarker measurements, indicated as SRB endpoints. For proliferation assays for adherent cell types, individual cell types are cultured at sub-confluence and relative cell numbers quantified by SRB staining at time points optimized for each system (48 h: 3C and CASM3C systems; 72 h: BT and HDF3CGF systems; 96 h: SAg system). SRB was performed by staining cells with 0.1% SRB after fixation with 10% TCA and reading wells at 560 nm.Viability and proliferation of PBMC (T cells) was quantified by Alamar Blue reduction for the SAg and BT systems. For PBMC viability (referred to as PBMC Cytotoxicity within the assay endpoint names), cells were plated (75,000/well in a 96-well plate) and then chemical samples added for 1 h before addition of activators, SEB and TSST-1 (20 ng/mL final concentration each). Cells were incubated for 90 h. Then, Alamar Blue (20 uL/well) (Invitrogen, Cat DAL1100) was added for 6 h, and the plates were read with a fluorescence microplate reader at 546/580 nm (excitation/emission). For PBMC proliferation, cells were plated and activated as above but incubated for only 16 h prior to addition of Alamar Blue. Plates were read after 6 h.", "values": [{"smiles": "Cc1cc(CCC(=O)OCCOCCOCCOC(=O)CCc2cc(C)c(O)c(C(C)(C)C)c2)cc(C(C)(C)C)c1O", "outcome": "inactive"}, {"smiles": "O=C1c2ccccc2C(=O)c2c(O)ccc(O)c21", "AC50": "1.21 µM (active)"}, {"smiles": "CCOC(=O)C(C#N)=C(c1ccccc1)c1ccccc1", "outcome": "inactive", "AC50": "29.8 µM (active)"}, {"smiles": "CC(C)(C)CC(C)(C)c1ccc(OCCOCC[N+](C)(C)Cc2ccccc2)cc1", "AC50": "3.59 µM (active)"}, {"smiles": "COc1ccc(OC)c(N=Nc2c(O)ccc3ccccc23)c1", "outcome": "inactive"}, {"smiles": "CCCCN(CCCC)C(=O)N(CCCC)CCCC", "AC50": "9.94 µM (active)"}, {"smiles": "CS(=O)(=O)c1ccc(C2=C(c3ccccc3)C(=O)OC2)cc1", "outcome": "inactive"}, {"smiles": "CN(C)C(=O)Nc1ccc(Oc2ccc(Cl)cc2)cc1", "outcome": "inactive"}, {"smiles": "C=CC(C)(O)CCC=C(C)C", "note": "(stereo not given)", "outcome": "inactive"}, {"smiles": "CC1(C)C2=CCCC(C)(C)[C@]23CC[C@H]1C3", "outcome": "inactive"}, {"smiles": "CC(C)(N=C=O)c1cccc(C(C)(C)N=C=O)c1", "outcome": "inactive"}, {"smiles": "COc1cc(Cl)c(OC)cc1N", "outcome": "inactive"}, {"smiles": "CS(=O)(=O)OCCCCOS(C)(=O)=O", "outcome": "inactive"}, {"smiles": "C=C(C)C(=O)OCCOCCOCCOCCOC(=O)C(=C)C", "outcome": "inactive"}, {"smiles": "C[C@@H]1CCN(C(=O)[C@H](CCCN=C(N)N)NS(=O)(=O)c2cccc3c2NC[C@H](C)C3)[C@@H](C(=O)O)C1", "outcome": "inactive"}, {"smiles": "CN(C)C(=S)SC(=S)N(C)C", "outcome": "inactive"}, {"smiles": "CCCCCCCCCCCCCCCC(=O)OC/C=C(C)/C=C/C=C(C)/C=C/C1=C(C)CCCC1(C)C", "outcome": "inactive"}, {"smiles": "CCCCOC(=O)CCCCCCCC(=O)OCCCC", "outcome": "inactive"}, {"smiles": "CCN(CC)C(=O)N(CC)CC", "outcome": "inactive"}, {"smiles": "CC1(C)CCC[C@]2(C)[C@H]3CCO[C@]3(C)CC[C@@H]12", "outcome": "inactive", "AC50": "26.4 µM (active)"}, {"smiles": "CC(CN=Cc1ccccc1O)N=Cc1ccccc1O", "note": "(stereo not given)", "outcome": "inactive"}, {"smiles": "O=C(Nc1ccc2c(O)c(N=Nc3ccc(N=Nc4ccc(S(=O)(=O)O)cc4)cc3)c(S(=O)(=O)O)cc2c1)c1ccccc1", "outcome": "inactive"}, {"smiles": "C=C(C)[C@H]1CC=C(C)C(=O)C1", "outcome": "inactive"}, {"smiles": "IC(I)I", "outcome": "inactive"}, {"smiles": "CC(=O)Nc1ccc(C(=O)CCl)cc1", "AC50": "5.34 µM (active)"}, {"smiles": "O=C1OC2(c3ccccc31)c1ccc(O)c(Br)c1Oc1c2ccc(O)c1Br", "AC50": "26 µM (active)"}, {"smiles": "CC(=O)c1c(C)c([N+](=O)[O-])c(C(C)(C)C)c([N+](=O)[O-])c1C", "outcome": "inactive"}, {"smiles": "C1=CC2C3C=CC(C3)C2C1", "note": "(stereo not given)", "outcome": "inactive"}, {"smiles": "Oc1c(Cl)cc(Cl)c(Cl)c1Cc1c(O)c(Cl)cc(Cl)c1Cl", "AC50": "3.17 µM (active)"}, {"smiles": "Clc1cc(Cl)c(-c2c(Cl)c(Cl)cc(Cl)c2Cl)cc1Cl", "AC50": "14.9 µM (active)"}, {"smiles": "c1ccc(Oc2ccccc2)cc1", "outcome": "inactive"}, {"smiles": "O=C1OC[C@H](Cc2cccc(O)c2)[C@H]1Cc1cccc(O)c1", "outcome": "inactive"}, {"smiles": "COc1ccc(CCN2CCC(Nc3nc4ccccc4n3Cc3ccc(F)cc3)CC2)cc1", "outcome": "inactive"}, {"smiles": "c1ccc2cc(Nc3ccc(Nc4ccc5ccccc5c4)cc3)ccc2c1", "outcome": "inactive"}, {"smiles": "O=CN1CCOCC1", "outcome": "inactive"}, {"smiles": "CCC(C)c1cc([N+](=O)[O-])cc([N+](=O)[O-])c1OC(=O)OC(C)C", "note": "(stereo not given)", "AC50": "12.2 µM (active)"}, {"smiles": "CC(=O)C1(C)CC2=C(CCCC2(C)C)CC1C", "note": "(stereo not given)", "AC50": "15.5 µM (active)"}, {"smiles": "CCCCCCC(CO)CCCC", "note": "(stereo not given)", "outcome": "inactive"}]}]}
